For assay [1], the target named is Cytochrome P450 3A4 (Homo sapiens) (UniProt P08684). The assay can be described thus: qHTS Assay for Inhibitors and Substrates of Cytochrome P450 3A4 (AID 884). Note: potency is the fitted concentration of half-maximal effect; nearly all actives have a fitted effect of over 50% in size. The method in brief: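 Luminescent readout of luciferin produced by CYP3A4 (20 nM) dealkylation of Luciferin-PPXE, 25 uM (its KM). NADPH-driven reaction ran 60 min at RT after 10 min compound preincubation; data scaled to 57 uM ketoconazole as 100% inhibition.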

For assay [2] the target is unchanged. The assay can be described thus: qHTS Assay for Activators of Cytochrome P450 3A4 (AID 885). Note: nearly all actives have a fitted effect of over 65% in size. In outline:
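Activators are scored by enhanced luminescence from CYP3A4 conversion of luciferin-PPXE (25uM, equal to KM) to luciferin, after 60 min at RT with an NADPH-regenerating system.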

Potency and activity change, positive = activation data for 24 compounds are collected here from PubChem BioAssay (NCATS).

A number with no mark means an inactive call. Records with an inconclusive call do not appear. Calls of active or inactive are those of the source. Calls come from the whole dose curve; as a rule, active = well fitted curve in the direction sought with a large enough effect; inconclusive = small, poorly fitted or top-dose-only effect, or another doubt; inactive = no such curve, though single readings can be large; an effect the other way counts as inactive or inconclusive.

Chain of Cytochrome P450 3A4 (Homo sapiens) (P08684 whole entry, looked up): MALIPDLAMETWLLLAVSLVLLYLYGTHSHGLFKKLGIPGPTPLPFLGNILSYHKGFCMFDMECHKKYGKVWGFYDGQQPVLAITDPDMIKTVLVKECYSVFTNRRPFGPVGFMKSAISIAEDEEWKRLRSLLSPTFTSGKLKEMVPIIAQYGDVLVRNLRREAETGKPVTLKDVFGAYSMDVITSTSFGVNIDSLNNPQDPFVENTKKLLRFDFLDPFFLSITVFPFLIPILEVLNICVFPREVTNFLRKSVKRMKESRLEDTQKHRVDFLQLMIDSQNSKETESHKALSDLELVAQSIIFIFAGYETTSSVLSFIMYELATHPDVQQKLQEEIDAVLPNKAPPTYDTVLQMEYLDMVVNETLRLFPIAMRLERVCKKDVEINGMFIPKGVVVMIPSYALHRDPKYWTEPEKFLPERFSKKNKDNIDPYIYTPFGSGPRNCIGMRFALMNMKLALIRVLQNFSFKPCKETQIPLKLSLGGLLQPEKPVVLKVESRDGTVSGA

As to `CCC1=C(OC(=O)N(CC)CC)N2C(=O)OC(=NCCOC)[C@]2(Cc2ccccc2)[C@H]2C1=CC[C@H]1C(=O)NC(=O)[C@H]12`, the Potency in assay [1] is 6.31 µM (active). The Potency entry in assay [2] is “inactive”.
For the compound `COc1ccc(OC2C=CC(c3ccccc3)OC2CO)cc1` (stereo not drawn), the Potency in assay [1] was 3.98 µM (active). For the same compound, the activity change, positive = activation in assay [2] was -66.9% [at 11.4 µM].
Consider `CNC1=C(Cl)C(=O)c2ccncc2C1=O`, for which, in assay [1], the Potency was 1.58 µM (active). The Potency result in assay [2] was “inactive”.
Consider `CC(C)c1ccccc1S(=O)(=O)c1cc(N)c2ncccc2c1[N+](=O)[O-]`, for which the Potency in assay [1] is 1 µM (active). Moreover, the Potency entry in assay [2] was “inactive”.
Consider `CCC1=C2CC[C@H]3C(=O)N(CC)C(=O)[C@H]3[C@H]2[C@@]2(Cc3ccccc3)C(=O)N(CC3CC3)C(=O)N2C1=O`, for which the Potency in assay [1] was 2.51 µM (active). The Potency entry in assay [2] was “inactive”.
Take `CNC(=O)[C@]1(C)C[C@H]1[C@H](NC(=O)[C@]1(C)C[C@H]1[C@H](NC(=O)[C@]1(C)C[C@H]1[C@H](NC(=O)[C@]1(C)C[C@H]1[C@H](NC(=O)OCc1ccccc1)c1ccccc1)c1ccccc1)c1ccccc1)c1ccccc1`: the Potency in assay [1] was 12.6 µM (active). Further, the Potency result in assay [2] is “inactive”.
Consider `CCC1=C2CC[C@H]3C(=O)N(C)C(=O)[C@H]3[C@H]2[C@@]2(Cc3ccccc3)C(=NCC(=O)OC)OC(=O)N2C1=O`, for which, in assay [1], the Potency was 10 µM (active). Besides, the Potency entry in assay [2] was “inactive”.
Consider `CCC1=C(OC(=O)N(CC)CC)N2C(=O)OC(=NCC3CC3)[C@]2(Cc2ccccc2)[C@H]2C1=CC[C@H]1C(=O)N(C)C(=O)[C@H]12`, for which the Potency in assay [1] is 3.98 µM (active). For the same compound, the Potency entry in assay [2] is “inactive”.
For the compound `COC(=O)[C@@H]1C[C@@H]2CC[C@@H](O)C[C@@H]2N1Cc1ccc(-c2ccccc2)cc1`, in assay [1], the Potency is 20 µM (active). Also, the Potency result in assay [2] is “inactive”.
As for `COC(=O)c1ccc(C(/C=C/[C@@H](C)C(=O)NCCN2CCCC2)NC(=O)OCc2ccccc2)cc1` (stereo partly drawn), the Potency in assay [1] is 10 µM (active). Further, the Potency entry in assay [2] is “inactive”.
For the compound `C/C(CCN1CCc2nc(-c3ccccc3)c(-c3ccccc3)cc2C1)=N\O[C@@H](C)CN1CCCCc2nc(C)c(C)cc21`, the Potency in assay [1] is 3.98 µM (active). Further, the activity change, positive = activation in assay [2] was -84.8% [at 11.4 µM].
As for `CCN1C(=O)[C@@H]2[C@H](C1=O)[C@@H]1C[C@H]3C(=O)N(CC)C(=O)[C@H]3[C@@H]3C1=C(C(=O)N1C(=O)O/C(=N\CC4CC4)[C@]31C)[C@@H]2C`, the Potency in assay [1] was 15.8 µM (active). For the same compound, the Potency result in assay [2] was “inactive”.
With `COC(=O)[C@@H]1C[C@H]2CC[C@H](O)C[C@H]2N1Cc1ccccc1OS(=O)(=O)c1ccc(C)cc1`, in assay [1], the Potency is 2 µM (active). Also, the Potency entry in assay [2] was “inactive”.
Take `COC(=O)[C@@H]1C[C@@]2(O)[C@@H](O)[C@@H](O)[C@@H](O)C[C@H]2N1Cc1cc(OC)cc(OC)c1`: in assay [1], the Potency was 3.16 µM (active). Further, the Potency entry in assay [2] was “inactive”.
Consider `COC(=O)c1cccc(C23CC4(C2)[C@H](CN(CC2CCCCC2)[C@@H]4c2ccccc2)C3c2ccccc2)c1` (stereo partly drawn), for which, in assay [1], the Potency was 15.8 µM (active). Also, in assay [2], the Potency result is “inactive”.
`O=C1[C@H]2[C@H]3[C@H](O)[C@H](O)C/C(=N/OC[C@@H](O)COCc4ccco4)[C@@H]3CC[C@@H]2C(=O)N1Cc1ccc2c(c1)OCO2`: the Potency in assay [1] was 3.16 µM (active). Also, the activity change, positive = activation in assay [2] is -99.9% [at 11.4 µM].
As to `CCC1=C2CC[C@H]3C(=O)N(CC)C(=O)[C@H]3[C@H]2[C@@]2(Cc3ccccc3)C(=NCC3CC3)OC(=O)N2C1=O`, in assay [1], the Potency was 2.51 µM (active). The Potency result in assay [2] is “inactive”.
Take `COC(=O)[C@@H]1C[C@@H]2CC[C@@H](O)C[C@@H]2N1CC1CCCCC1`: in assay [1], the Potency is 12.6 µM (active). Further, the Potency result in assay [2] is “inactive”.
With `CCC1=C2CC[C@H]3C(=O)N(CC(=O)OC)C(=O)[C@H]3[C@H]2[C@@]2(Cc3ccccc3)C(=NCCc3c[nH]c4ccccc34)OC(=O)N2C1=O`, the Potency in assay [1] was 1.26 µM (active). Besides, the Potency entry in assay [2] is “inactive”.
Take `COC(=O)[C@H](Cc1ccccc1)NC(=O)[C@@]1(C)C[C@@H]1[C@@H](NC(=O)OCc1ccccc1)c1ccccc1`: the Potency in assay [1] was 2 µM (active). In addition, the Potency entry in assay [2] was “inactive”.
In the case of `CC(C)=CCC/C(C)=C/CO/N=C1/C[C@@H](O)[C@@H](O)[C@@H]2[C@@H]3C(=O)N(Cc4ccc5c(c4)OCO5)C(=O)[C@H]3CC[C@H]12`, the Potency in assay [1] was 1.58 µM (active). The activity change, positive = activation in assay [2] is -115% [at 11.4 µM].
With `CCC1=C2CC[C@H]3C(=O)N(CC(=O)OC)C(=O)[C@H]3[C@H]2[C@@]2(C)C(=NCCc3c[nH]c4ccccc34)OC(=O)N2C1=O`, the Potency in assay [1] is 6.31 µM (active). The Potency result in assay [2] is “inactive”.
On to `CCC1=C(OC(=O)N(CC)CC)N2C(=O)OC(=NCCOC)[C@]2(Cc2ccccc2)[C@H]2C1=CC[C@H]1C(=O)N(CC)C(=O)[C@H]12`, for which the Potency in assay [1] is 5.01 µM (active). Moreover, the Potency entry in assay [2] is “inactive”.
As for `Clc1ccc(C2[C@H]3CN(Cc4cccnc4)[C@H](c4ccccc4)C34CC2(c2ccccc2)C4)cn1` (stereo partly drawn), in assay [1], the Potency is 2 µM (active). Moreover, the Potency result in assay [2] was “inactive”.
